Values joined by “and” are separate entries in the source; they are usually repeats but may differ in a detail not shown here. Equal values may be shown once. Inconclusive results are not listed. Some structures have more than one record in an assay (separate samples or runs), and their calls can disagree. Active and inactive are the calls of the source. Rule for the calls, unless noted: active = hit-call score of the fitted dose curve at least 0.9, where 1 is the maximum; inactive = score below 0.9.

These results are taken from PubChem BioAssay (EPA / NIEHS).

Read-out in experiment [1]: Monocyte Chemoattractant Protein-1 (MCP1), CCL2 (gene 6347)
The experiment in a line: BSK_LPS_MCP1: BioMAP Diversity Plus: LPS Assay for Monocyte Chemoattractant Protein-1 (MCP1) Biomarker Activity (AID 2283081).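 For AC50: secreted MCP-1 protein quantified by ELISA in culture supernatant.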 As to conditions: primary human HUVEC with PBMC; actives raise or lower the signal. Summed up:
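LPS-stimulated HUVEC/PBMC co-culture; chemical, 24 h; MCP-1 by ELISA; bidirectional fit vs DMSO; cytotoxicity via SRB (0.1% stain, 10% TCA fix, 560 nm) in parallel wells.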

The nature of experiment [2]: BSK_LPS_PGE2: BioMAP Diversity Plus: LPS Assay for Prostaglandin E2 (PGE2) Biomarker Activity (AID 2283082).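 For AC50: secreted prostaglandin E2 measured by ELISA in LPS-stimulated co-culture.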 As to conditions: primary human HUVEC with PBMC; actives raise or lower the signal. Summed up:
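LPS-activated HUVEC/PBMC co-culture; cmpd dosed, 24 h; PGE2 by ELISA; bidirectional fit vs DMSO; SRB (0.1%, TCA-fixed, 560 nm) in parallel plates for overt cytotox.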

Read-out in experiment [3]: Macrophage colony-stimulating factor (MCSF), CSF1 (gene 1435)
The experiment in a line: BSK_LPS_MCSF: BioMAP Diversity Plus: LPS Assay for Macrophage colony-stimulating factor (MCSF) Biomarker Activity (AID 2283083). As to conditions: primary human HUVEC with PBMC; actives raise or lower the signal. Summed up: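 Compound is added to a human vascular primary co-culture of umbilical vein endothelium and blood mononuclear cells. After 24 h, M-CSF is quantified by ELISA. Signal changes are fitted in both directions against DMSO.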

Read-out in experiment [4]: Tissue Factor, F3 (gene 2152)
The experiment in a line: BSK_LPS_TissueFactor: BioMAP Diversity Plus: LPS Assay for Tissue Factor Biomarker Activity (AID 2283084). The note with it: primary human HUVEC with PBMC; actives raise or lower the signal. Summed up:
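In this co-culture system of umbilical vein endothelium with PBMC, stimulated with LPS, cell-surface CD142 is detected by ELISA at 24 h. Endpoint values derive from bidirectional fitting, DMSO serving as baseline.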

Read-out in experiment [5]: Tumor necrosis factor (Homo sapiens) (UniProt P01375)
In words: BSK_LPS_TNFa: BioMAP Diversity Plus: LPS Assay for Tumour Necrosis Factor alpha (TNFa) Biomarker Activity (AID 2283085). The note with it: primary human HUVEC with PBMC; actives raise or lower the signal. Summed up: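 Read-out is ELISA of TNFa in primary human endothelial cell–PBMC co-cultures at 24 h after compound. Activity in either direction was fitted against DMSO.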

Read-out in experiment [6]: Vascular cell adhesion molecule 1 (VCAM1), VCAM1 (gene 7412)
In words: BSK_LPS_VCAM1: BioMAP Diversity Plus: LPS Assay for Vascular cell adhesion molecule 1 (VCAM1) Biomarker Activity (AID 2283086). The note with it: primary human HUVEC with PBMC; actives raise or lower the signal. In short, it runs like this: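 HUVEC + PBMC co-culture, LPS system; compound 24 h; VCAM-1 by ELISA; bidirectional fit vs DMSO control; parallel SRB (0.1%, TCA-fixed, 560 nm) for cytotoxicity.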

Read-out in the next experiment: CD38, CD38 (gene 952)
In words: BSK_SAg_CD38: BioMAP Diversity Plus: SAg Assay for CD38 Biomarker Activity (AID 2283087). As to conditions: primary human HUVEC with PBMC; actives raise or lower the signal. Summed up:
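Human HUVEC plus PBMC co-culture stimulated with superantigen; CD38 measured by ELISA 24 h after chemical dosing. Fluorescence read-out, bidirectional fit against DMSO; cytotoxicity tracked in parallel by SRB and Alamar Blue.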

Read-out in another experiment: CD40, CD40 (gene 958)
The experiment in a line: BSK_SAg_CD40: BioMAP Diversity Plus: SAg Assay for CD40 Biomarker Activity (AID 2283088). As to conditions: primary human HUVEC with PBMC; actives raise or lower the signal. In short, it runs like this:
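Fluorescence ELISA read-out of CD40 from umbilical vein endothelium plus peripheral blood mononuclear cells, sampled 24 h after dosing. Values come from bidirectional curve fitting with DMSO as baseline.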

Read-out in the next experiment: CD69, CD69 (gene 969)
The experiment in a line: BSK_SAg_CD69: BioMAP Diversity Plus: SAg Assay for CD69 Biomarker Activity (AID 2283089).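 For AC50: cell surface CD69 protein quantified by ELISA with fluorescence detection.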 The note with it: primary human HUVEC with PBMC; actives raise or lower the signal. In short, it runs like this: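 ELISA, fluorescence read-out: CD69 on human umbilical vein endothelial cell + PBMC co-culture, 24 h post-dosing. Gain or loss of signal fitted bidirectionally against DMSO baseline.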

Read-out in experiment [7]: Monocyte Chemoattractant Protein-1 (MCP1), CCL2 (gene 6347)
The experiment in a line: BSK_SAg_MCP1: BioMAP Diversity Plus: SAg Assay for Monocyte Chemoattractant Protein-1 (MCP1) Biomarker Activity (AID 2283090). The note with it: primary human HUVEC with PBMC; actives raise or lower the signal. In short, it runs like this:
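MCP-1 levels in the endothelial–PBMC SAg co-culture were quantified by ELISA at 24 h post-dosing; both increases and decreases versus DMSO scored. Cytotoxicity monitored by SRB total protein in parallel cultures.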

Read-out in experiment [8]: E-selectin (Homo sapiens) (UniProt P16581)
The experiment in a line: BSK_SAg_Eselectin: BioMAP Diversity Plus: SAg Assay for Eselectin Biomarker Activity (AID 2283091). The note with it: primary human HUVEC with PBMC; actives raise or lower the signal. Summed up: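 Primary human endothelial cells and peripheral blood mononuclear cells were co-cultured and exposed to chemical for 24 hours. E-selectin levels were then quantified by ELISA, with bidirectional curve fitting normalised to DMSO controls.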

Read-out in experiment [9]: Monokine induced gamma interferon (MIG), CXCL9 (gene 4283)
In words: BSK_SAg_MIG: BioMAP Diversity Plus: SAg Assay for Monokine induced gamma interferon (MIG) Biomarker Activity (AID 2283092). As to conditions: primary human HUVEC with PBMC; actives raise or lower the signal. Summed up: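 ELISA readout of MIG/CXCL9; primary human umbilical vein endothelial cells co-cultured with peripheral blood mononuclear cells; 24 h post-dose; gain/loss fit vs DMSO baseline.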

A short description of experiment [10]: BSK_SAg_PBMCCytotoxicity: PBMC Cytotoxicity Assessment in the BioMAP Diversity Plus: SAg Assay (AID 2283093).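 For AC50: PBMC superantigen activated with SEB plus TSST-1 one hour after compound addition.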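 Note: PBMC viability measured as Alamar Blue reduction fluorescence at 546/580 nm; fitted both ways against DMSO so a hit may be loss or gain of signal.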 The note with it: primary human HUVEC with PBMC. In short, it runs like this: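 HUVEC/PBMC co-culture; PBMC exposed to chemical 1 h before SEB and TSST-1 activation (20 ng/mL each), incubated 90 h, then Alamar Blue 6 h, fluorescence 546/580 nm. Bidirectional fit versus DMSO baseline.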

Read-out in experiment [11]: Interleukin-8 (IL8), CXCL8 (gene 3576)
In words: BSK_SAg_IL8: BioMAP Diversity Plus: SAg Assay for Interleukin-8 (IL8) Biomarker Activity (AID 2283094). The note with it: primary human HUVEC with PBMC; actives raise or lower the signal. Summed up:
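ELISA read-out of IL-8 in a primary human vascular co-culture (umbilical vein endothelium plus PBMC), taken 24 h after compound addition. Values derive from bidirectional fits against DMSO negative controls.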

Experiment [12] in a line: BSK_SAg_Proliferation: Cell Proliferation Assessment in the BioMAP Diversity Plus: SAg Assay (AID 2283095).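 Note: relative cell number as total protein by SRB absorbance in sub-confluent culture.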 The note with it: primary human HUVEC with PBMC. Summed up:
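Cells (endothelium plus PBMC, human primary) were dosed with chemical, cultured 96 h, fixed in 10% TCA and stained with 0.1% SRB. Absorbance at 560 nm gave relative protein, fitted bidirectionally relative to DMSO.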

A short description of experiment [13]: BSK_SAg_SRB: Viability Assessment in the BioMAP Diversity Plus: SAg Assay (AID 2283096).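 Note: cells read one day after compound addition; hits may be either gain or loss of signal compared with DMSO.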 As to conditions: primary human HUVEC with PBMC. Summed up: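 Human umbilical vein endothelial cells co-cultured with PBMC, read 24 h after compound dosing. Total protein measured by sulforhodamine B staining (0.1% SRB after 10% TCA fixation, absorbance 560 nm); bidirectional fit versus DMSO baseline.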

The target of experiment [14] is human CYP19A1, CYP19A1 (gene 1588) (UniProt P11511). In words: NVS_ADME_hCYP19A1: NovaScreen (NVS) CYP450-related Enzyme Activity (ADME) Assay for human CYP19A1 (AID 2283098; active = hit-call score of the fitted dose curve at least 0.9, where 1 is the maximum;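 note: potency for inhibitors seen as loss of fluorescent enzyme signal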). In short, it runs like this: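 Recombinant enzyme in a cell-free format, read 0.5 h after dosing by fluorescence from a fluorogenic substrate. Loss of signal was fitted against acetonitrile as baseline. Primary screen in duplicate at 10 uM, actives then tested in concentration series.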
Sequence of human CYP19A1, CYP19A1 (gene 1588) (P11511 whole entry, looked up): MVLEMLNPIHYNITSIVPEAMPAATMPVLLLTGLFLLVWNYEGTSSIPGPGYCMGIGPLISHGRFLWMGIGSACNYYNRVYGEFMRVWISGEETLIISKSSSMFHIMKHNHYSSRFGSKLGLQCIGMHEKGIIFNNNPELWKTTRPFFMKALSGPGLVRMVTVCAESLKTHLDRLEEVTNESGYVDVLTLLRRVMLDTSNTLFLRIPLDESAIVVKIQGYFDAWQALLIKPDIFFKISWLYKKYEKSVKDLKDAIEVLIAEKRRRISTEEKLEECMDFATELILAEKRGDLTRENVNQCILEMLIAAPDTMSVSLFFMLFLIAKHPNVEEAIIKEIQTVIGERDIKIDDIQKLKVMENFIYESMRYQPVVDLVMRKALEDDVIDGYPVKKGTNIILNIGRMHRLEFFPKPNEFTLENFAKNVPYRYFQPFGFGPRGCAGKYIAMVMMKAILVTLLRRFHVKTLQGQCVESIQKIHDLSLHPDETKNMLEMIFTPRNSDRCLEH

Sequence of E-selectin (Homo sapiens) (P16581 whole entry, looked up): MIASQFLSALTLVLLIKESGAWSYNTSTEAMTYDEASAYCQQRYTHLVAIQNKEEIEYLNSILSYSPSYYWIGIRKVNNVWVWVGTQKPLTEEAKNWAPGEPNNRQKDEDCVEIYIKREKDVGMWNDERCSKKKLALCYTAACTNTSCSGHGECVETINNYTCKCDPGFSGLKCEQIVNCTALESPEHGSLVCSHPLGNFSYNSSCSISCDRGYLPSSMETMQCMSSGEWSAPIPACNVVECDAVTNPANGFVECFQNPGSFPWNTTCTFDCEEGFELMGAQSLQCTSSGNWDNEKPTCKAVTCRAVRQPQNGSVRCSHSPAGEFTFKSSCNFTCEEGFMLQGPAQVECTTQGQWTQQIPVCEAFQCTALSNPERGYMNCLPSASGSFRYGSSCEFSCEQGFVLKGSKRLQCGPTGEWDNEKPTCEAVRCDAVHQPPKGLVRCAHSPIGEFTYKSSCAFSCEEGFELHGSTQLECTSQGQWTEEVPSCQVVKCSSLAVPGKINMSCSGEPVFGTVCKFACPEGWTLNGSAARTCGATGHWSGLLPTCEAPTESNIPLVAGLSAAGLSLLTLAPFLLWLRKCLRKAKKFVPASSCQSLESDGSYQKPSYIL
Sequence of Tumor necrosis factor (Homo sapiens) (P01375 whole entry, looked up): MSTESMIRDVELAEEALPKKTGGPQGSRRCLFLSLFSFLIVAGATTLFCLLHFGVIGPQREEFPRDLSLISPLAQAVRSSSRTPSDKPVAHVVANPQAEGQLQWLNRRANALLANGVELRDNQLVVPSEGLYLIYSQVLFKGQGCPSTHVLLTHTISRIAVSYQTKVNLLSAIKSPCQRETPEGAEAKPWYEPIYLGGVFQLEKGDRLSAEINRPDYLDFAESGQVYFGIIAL

Turning to `CCSC(=O)N(CC)C1CCCCC1`, the result in experiment [1], in experiment [2], in experiment [3], in [4], in experiment [5] and in [6] was inactive. Also, the outcome is “inactive” with CD38, CD38 (gene 952); “inactive” in the experiment with CD40, CD40 (gene 958); “inactive” with CD69, CD69 (gene 969); “inactive” in experiment [7]; “inactive” in experiment [8]; “inactive” in experiment [9]. Besides, the outcome in experiment [10], in experiment [11], in experiment [12] and in [13] was inactive.
In the case of `Sc1ccccc1`, the outcome in experiment [1], in [2], in [3], in [4], in [5] and in experiment [6] was inactive. Further, the outcome with CD38, CD38 (gene 952) is “inactive”; with CD40, CD40 (gene 958), “inactive”; in the experiment with CD69, CD69 (gene 969) it was “inactive”; in experiment [7], “inactive”; in [8], “inactive”; in experiment [10], “inactive”. The result in [11], in [12] and in experiment [13] was inactive.
Take `CN(C)CCO`: the result in [1], in experiment [2], in experiment [3], in [4], in experiment [5] and in experiment [6] was inactive. Further, the outcome with CD38, CD38 (gene 952) is “inactive”; with CD40, CD40 (gene 958), “inactive”; with CD69, CD69 (gene 969) it was “inactive”; in experiment [7], “inactive”; in experiment [8] it was “inactive”; in experiment [10], “inactive”. The outcome in experiment [11], in [12] and in experiment [13] was inactive.
For the compound `O=C(NC(=O)c1c(F)cccc1F)Nc1cc(Cl)c(OC(F)(F)C(F)F)c(Cl)c1`, the outcome in [1] is “inactive”; in experiment [2] it was “inactive”; in [3] it was “inactive”; in experiment [4] it was “inactive”; in experiment [6] it was “inactive”; with CD38, CD38 (gene 952) it was “inactive”. Further, the outcome with CD40, CD40 (gene 958) is “inactive”; with CD69, CD69 (gene 969) it was “inactive”; in experiment [7], “inactive”; in [8] it was “inactive”; in experiment [10] it was “inactive”; in experiment [11], “inactive”. Also, the result in experiment [12] and in experiment [13] was inactive. Besides, in experiment [5], the AC50 (usually the midpoint of the concentration-response curve, whichever way the signal moves) is 401 nM (active).
With `NS(=O)(=O)C(F)(F)C(F)(F)C(F)(F)C(F)(F)C(F)(F)C(F)(F)C(F)(F)C(F)(F)F`, the AC50 in [1] is 55.7 µM (active) and 57.3 µM (active); in experiment [2], 52.2 µM (active) and 51.9 µM (active); in experiment [3], 30.9 µM (active) and 54.9 µM (active) and 51.8 µM (active); in experiment [4] it was 44.6 µM (active); in experiment [5] it was 28.6 µM (active) and 49.6 µM (active) and 49.3 µM (active); in experiment [6], 53.8 µM (active) and 46.6 µM (active). The AC50 with CD38, CD38 (gene 952) is 27.8 µM (active) and 43.8 µM (active) and 42.4 µM (active); with CD40, CD40 (gene 958), 27.7 µM (active) and 46.1 µM (active) and 45.8 µM (active); with CD69, CD69 (gene 969) it was 27.4 µM (active) and 40.8 µM (active) and 43.4 µM (active); in experiment [7], 31.2 µM (active) and 54.2 µM (active) and 54.5 µM (active); in experiment [8], 20 µM (active) and 45.5 µM (active) and 49 µM (active); in experiment [9], 34.6 µM (active) and 51.3 µM (active) and 56.3 µM (active). For the same compound, the AC50 in experiment [10] was 33.6 µM (active) and 48 µM (active) and 55.1 µM (active); in experiment [11] it was 31.8 µM (active) and 43.3 µM (active) and 44.3 µM (active); in experiment [12], 32.2 µM (active) and 43.5 µM (active) and 51.1 µM (active); in experiment [13], 27.6 µM (active) and 47.4 µM (active) and 44.9 µM (active). In addition, the outcome in experiment [1], in [2], in [4] and in experiment [6] was inactive.
As to `CC(C)C(=O)OCC(C)(C)C(OC(=O)C(C)C)C(C)C` (configuration not stated), the outcome in experiment [1], in [2], in experiment [3], in experiment [4], in [5] and in experiment [6] was inactive. For the same compound, the outcome with CD38, CD38 (gene 952) is “inactive”; in the experiment with CD40, CD40 (gene 958), “inactive”; with CD69, CD69 (gene 969), “inactive”; in experiment [7], “inactive”; in experiment [8] it was “inactive”; in experiment [10], “inactive”. Moreover, the result in [11], in experiment [12] and in experiment [13] was inactive. Also, the concentration at half-maximal activity (AC50) in experiment [14] was 11.6 µM (active).
